Among the data in PubChem BioAssay AID493170 (National Center for Advancing Translational Sciences (NCATS), 2011) are Potency values, retold here.

Structures are written as SMILES. Results filed as inconclusive are left out. A call without a number means that no potency is given here. Calls of active or inactive are those of the source. Calls follow the shape of the dose curve; as a rule, active = well fitted inhibition curve with a large enough effect; inconclusive = small, poorly fitted or top-dose-only effect, or effect the other way; inactive = flat fitted curve, though single readings scatter.
Potency is read from the fitted curve at half-maximal effect.

Sequence of Ubiquitin carboxyl-terminal hydrolase 2 (Homo sapiens) (O75604 whole entry, looked up): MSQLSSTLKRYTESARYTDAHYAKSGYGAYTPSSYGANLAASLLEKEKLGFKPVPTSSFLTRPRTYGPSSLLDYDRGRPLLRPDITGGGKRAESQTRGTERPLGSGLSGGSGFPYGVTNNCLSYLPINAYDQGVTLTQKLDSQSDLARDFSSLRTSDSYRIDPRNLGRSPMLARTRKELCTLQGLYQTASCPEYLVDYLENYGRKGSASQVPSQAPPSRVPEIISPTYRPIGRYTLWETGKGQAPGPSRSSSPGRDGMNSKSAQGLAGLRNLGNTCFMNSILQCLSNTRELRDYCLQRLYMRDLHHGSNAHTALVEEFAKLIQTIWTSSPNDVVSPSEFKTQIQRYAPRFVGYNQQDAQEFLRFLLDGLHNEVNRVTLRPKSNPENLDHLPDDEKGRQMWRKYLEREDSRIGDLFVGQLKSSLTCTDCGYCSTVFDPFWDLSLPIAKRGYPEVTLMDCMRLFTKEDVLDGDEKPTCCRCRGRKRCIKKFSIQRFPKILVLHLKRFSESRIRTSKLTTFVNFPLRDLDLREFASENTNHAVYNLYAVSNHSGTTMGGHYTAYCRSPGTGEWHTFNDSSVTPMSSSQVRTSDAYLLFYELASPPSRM

The target of the experiment is Ubiquitin carboxyl-terminal hydrolase 2 (Homo sapiens) (UniProt O75604). As to the kind of experiment: Ub-rhodamine 110 based assay for inhibitors Ubiquitin-specific Protease USP2a. Also: nearly all actives have a fitted effect of over 50% in size. Conditions: USP2a Ub-rhodamine110 cleavage, fluorescence; series mostly up to 38.3 µM. An outline of the steps:
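5 nM USP2a preincubated with compounds for 30 min at RT in 20 mM Tris-HCl pH 8.0, 2 mM CaCl2, 2 mM beta-mercaptoethanol, 0.05% CHAPS. Cleavage of 150 nM Ub-rhodamine 110 read kinetically (Ex 485/Em 531) for 7 min.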
Consider `CCN(CC(=O)Nc1ccc(NC(C)=O)cc1)C(=O)c1ccc(N2CCC(C)CC2)c([N+](=O)[O-])c1`, for which the Potency entry is “inactive”.
As for `CCC(CO)Nc1nc(CN2CCCCC2)nc2scc(-c3ccccc3)c12` (configuration not stated), the Potency result is “inactive”.
Take `Cc1ccc(CNC(=O)CCNS(=O)(=O)c2ccc(C)cc2)cc1`: the Potency result is “inactive”.
`c1coc(CNC2CCCCCCC2)c1`: the Potency entry was “inactive”.
Regarding `CCc1cc2c(=O)c(-c3nc4ccccc4n3C)coc2c(CN2CCCCC2C)c1O` (configuration not stated), the Potency entry was “inactive”.
In the case of `CC(C)CC(=O)NC(=S)Nc1nc(-c2ccc(Cl)cc2)cs1`, the Potency result was “inactive”.
Take `O=C(c1ccco1)N1CCN(C(c2cccs2)c2sc3ncnn3c2O)CC1` (configuration not stated): the Potency entry is “inactive”.
On to `O=C(CSCc1cnn(-c2ccccc2)c1-n1cccc1)NCC1CCCO1` (configuration not stated), for which the Potency result is “inactive”.
With `CC(=O)Nc1cc[n+](CC(=O)c2ccc(Cl)cc2)cc1`, the Potency entry was “inactive”.
Regarding `c1ccc(Nc2c3c(nc4ncnn24)CCC3)cc1`, the Potency entry is “inactive”.
Under `O=C(CNC(=O)C1CCCCC1)NC1=NCCS1` stands “inactive”.
The value for `COc1ccc(/C=C2\SC(=S)N(NS(=O)(=O)c3ccc(C)cc3)C2=O)c(OC)c1` was 10 µM (active); that for `Cc1cc(C(=O)CSc2nnc(Nc3ccccc3F)s2)c(C)n1CC1CCCO1` (configuration not stated) was “inactive”.
The value for `Cc1c(NC(=O)C2CCCN2S(=O)(=O)c2ccc(Cl)cc2)c(=O)n(-c2ccccc2)n1C` (configuration not stated) was “inactive”.
In the case of `CC(C)OCCCNC(=O)c1c(N)n(/N=C/c2ccccn2)c2nc3ccccc3nc12`, the Potency result was “inactive”.
On to `CCN(CC)CCNc1nc(-c2ccccc2)c2c(c1C#N)CC(C)(C)OC2`, for which the Potency result is “inactive”.
Turning to `Cc1c(NC(=O)C2CCCN(S(=O)(=O)c3cnc[nH]3)C2)c(=O)n(-c2ccccc2)n1C` (configuration not stated), the Potency entry is “inactive”.
